Measured values published in PubChem BioAssay AID602475 (National Center for Advancing Translational Sciences (NCATS), 2012).
Results filed as inconclusive are left out. Unmarked numbers belong to inactive results. Calls of active or inactive are those of the source. Calls come from the whole dose curve; as a rule, active = well fitted inhibition curve with a large enough effect; inconclusive = small, poorly fitted or top-dose-only effect; inactive = no such curve, though single readings can be large or run the other way.

target: Luciferin 4-monooxygenase (Photinus pyralis) (UniProt P08659); assay: FLuc inhibitory activity for the follow-up compounds in a biochemical assay with an in-house formulation of detection reagent; settings: purified FLuc, luminescence; series mostly up to 25.6 µM; activity change, negative = inhibition: at the top concentration
Sequence (P08659 whole entry, looked up): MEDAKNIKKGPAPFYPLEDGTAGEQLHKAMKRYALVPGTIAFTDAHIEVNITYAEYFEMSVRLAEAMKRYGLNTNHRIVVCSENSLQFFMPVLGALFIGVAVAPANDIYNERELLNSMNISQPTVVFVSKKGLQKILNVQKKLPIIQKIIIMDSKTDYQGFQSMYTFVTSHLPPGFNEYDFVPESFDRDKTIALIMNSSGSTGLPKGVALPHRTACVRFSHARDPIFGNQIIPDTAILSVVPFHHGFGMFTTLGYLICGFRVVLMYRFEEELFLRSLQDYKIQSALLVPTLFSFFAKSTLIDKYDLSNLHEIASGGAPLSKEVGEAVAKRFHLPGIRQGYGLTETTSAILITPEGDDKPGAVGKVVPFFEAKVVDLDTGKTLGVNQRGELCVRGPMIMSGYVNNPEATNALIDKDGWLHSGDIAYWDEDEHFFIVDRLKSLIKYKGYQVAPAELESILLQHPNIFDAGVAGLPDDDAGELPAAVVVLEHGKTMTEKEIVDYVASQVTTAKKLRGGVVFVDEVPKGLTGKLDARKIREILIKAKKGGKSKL
From the text: NCGC Assay Overview: Firefly (Photinus pyralis) luciferase is one of the most commonly used transcriptional reporters. It is considered one of the more dynamically responsive reporters - that is, responsive to changes in reporter transcription - as it requires no post-translational modifications and is enzymatically active directly after protein synthesis (Wood, 1998). With no endogenous expression in mammalian cells and without the requirement of external excitation, it offers very little background signal, thus generally providing excellent signal to background for most assays. Previous profiling work to determine the prevalence of compounds that affect FLuc enzymatic activity (PubChem AID 411) identified that ~3% of the MLSMR library (then at ~72K) inhibited FLuc (Auld et al., 2008). […] Of the compounds identified in this profile that inhibited FLuc, 151 compounds were selected for further analysis, in an effort to better understand their mode of inhibiting FLuc. The assay described here was to determine the activity of the compounds in a FLuc assay that used an in-house formulation of detection reagent.
NCGC Assay Protocol Summary: Reagents: 300mM Tris-HCl, 300mM Trizma base, 300mM MgCl, 1% Triton-X100, 5mM DTT, 500uM Coenzyme A trilithium salt (Sigma #C3019),450uM ATP (Sigma #A7699), 1mM D-luciferin sodium salt monohydrate (Biosynth #L8240); 10nM P. pyralis luciferase (Sigma #L9506) Control compounds used were two known firefly luciferase inhibitors (3-(5-(3-chlorophenyl)-1,2,4-oxadiazol-3-yl)benzoic acid and 5-(2-fluorophenyl)-3-phenyl-1,2,4-oxadiazole), and DMSO. Assay Summary: Six microliters of buffer containing firefly luciferase (final concentrations: 50mM Tris acetate, 10nM P. pyralis luciferase) are dispensed into each well of a Greiner white, solid-bottom 1536-well format plate using a flying reagent dispenser (FRD). These assay plates were then treated with 23nL of compound or DMSO using a Kalypsys pin tool, which allows for delivery of a 12-point intraplate titration of each compound to the assay plate (quantitative HTS), with final compound concentrations ranging from approximately ~25uM to 0.1nM. Three microliters of 3X in-house detection reagent was then delivered by FRD to each well (final concentrations in assay: 300mM Tris-HCl, 300mM Trizma base, 300mM MgCl, 1% Triton-X100, 5mM DTT, 500uM Coenzyme A trilithium salt, 450uM ATP, 1mM D-luciferin sodium salt monohydrate). Luciferase activity was then measured using a ViewLux CCD imager (PerkinElmer), with an average exposure time of 2-30 seconds (2X binning, medium/high gain).

In order of rising “activity change, negative = inhibition” value:
1. COc1ccc(C(=O)Nc2ccccc2C(=O)Nc2ccccc2C(=O)O)cc1  -25.8%
2. CC(=O)Oc1ccc(C(=O)Nc2ccccc2C(=O)Nc2ccc(C(=O)O)cc2)cc1  -24.4%
3. O=C(O)c1cccc(NC(=O)c2ccccc2NC(=O)c2ccco2)c1  -24.1%
4. COc1cc(OC)cc(-c2nc3ccccc3s2)c1  -24%
5. Cc1ccc(C(=O)Nc2cccc(C(=O)O)c2)cc1S(=O)(=O)N1CCCC1  -19.5%
6. O=C(Cc1ccccc1)Nc1ccccc1C(=O)Nc1ccc(C(=O)O)cc1  -19.1%
7. O=C(Nc1ccccc1C(=O)O)c1cc(S(=O)(=O)NCc2ccccc2)ccc1Cl  -17.5%
8. COc1ccc(Br)cc1C(=O)Nc1ccc(C(=O)O)cc1  -16.9%
9. O=C(Nc1ccccc1C(=O)O)c1cccc(C(=O)Nc2ccccc2C(=O)O)c1  -16.8%
10. COc1ccccc1C(=O)Nc1ccc(C(=O)O)cc1  -16.7%
11. O=C(Nc1ccccc1C(=O)O)c1cccc(NC(=O)c2ccc(Br)o2)c1  -16.6%
12. CCc1noc(C)c1C(=O)Nc1nc2ccc(OC)cc2s1  -15.2%
13. O=C(O)c1ccc(NC(=O)c2ccccc2NC(=O)c2ccccc2Br)cc1  -14%
14. O=C(O)c1cccc(NC(=O)c2ccc(Cl)c(S(=O)(=O)N3CCCCCC3)c2)c1  -13.5%
15. O=C(O)c1ccc(NC(=O)c2ccccc2NC(=O)c2cccc(Br)c2)cc1  -13.3%
16. O=C(O)c1cccc(NC(=O)c2cccc(S(=O)(=O)Nc3cccc(F)c3)c2)c1  -12%
17. CC(=O)Nc1cccc(-c2nc3ccccc3s2)c1C  -10.4%
18. O=C(O)c1ccc(NC(=O)c2cc(S(=O)(=O)N3CCCCC3)c(Cl)cc2Cl)cc1  -9.37%
19. Cc1ccc(C(=O)Nc2cccc(C(=O)O)c2)cc1S(=O)(=O)N1CCOCC1  -8.83%
20. COc1cc(C(=O)Nc2cc(C)c(O)c(-c3nc4ccccc4s3)c2)cc(OC)c1OC  -8.7%
21. O=C(Nc1ccccc1C(=O)O)c1cc(S(=O)(=O)Nc2ccccc2)ccc1Cl  -7.63%
22. O=C(O)c1cccc(NC(=O)c2cccc(S(=O)(=O)N3CCc4ccccc43)c2)c1  -6.28%
23. O=C(O)c1cccc(NC(=O)c2cccc(S(=O)(=O)N3CCCCC3)c2)c1  -2.55%
24. O=C(Nc1ccccc1C(=O)O)c1cccc(NC(=O)c2ccccc2Br)c1  -2.39%
25. Cc1c(NC(=O)C(C)(C)C)cccc1-c1nc2ccccc2s1  2.61%
26. O=C(Nc1ccccc1C(=O)O)c1cccc(S(=O)(=O)Nc2ccc(Br)cc2)c1  3.86%
27. Cc1c(NS(C)(=O)=O)cccc1-c1nc2ccccc2s1  4.59%
28. O=C(Cc1ccc(Cl)cc1)Nc1cccc(C(=O)Nc2ccccc2C(=O)O)c1  9.02%
29. O=C(Nc1cccc(-c2nc3ccccc3s2)c1)c1cc(-n2cnnc2)ccc1Cl  12.7%

`CC(C)(C)C(=O)Nc1ccc(-c2nc3ccccc3s2)cc1` was tested, and the Potency was 0.0219 µM (active).
In the case of `Nc1ccc(-c2nc3ccc(N)cc3s2)cc1`, the Potency is reported as 4.91 µM (active).
With `Cc1ccc(C(=O)O/N=C(\N)c2ccccn2)c(Cl)c1` the Potency was 0.0619 µM (active).
For `CCn1c(C)nc2cc(-c3nc4n(n3)Cc3ccccc3-4)ccc21`, the Potency was 0.155 µM (active).
In the case of `CCOc1ccc2nc(NC(=O)c3ccccc3)sc2c1`, the Potency is reported as 6.19 µM (active).
In the case of `O=C(Nc1ccccc1C(=O)O)c1ccc(NC(=O)C2CC2)cc1`, the Potency is reported as 7.79 µM (active).
For `CC(C)c1ccc(-c2nc3ccccc3s2)cc1`, the Potency was 0.098 µM (active).
`Cc1ccc2nc(-c3ccc(NC(=O)CN4CCN(C(=O)c5ccco5)CC4)cc3)sc2c1` was tested, and the Potency was 2.46 µM (active).
`CCOc1ccc(C(=O)Nc2ccccc2C(=O)O)cc1` was tested, and the Potency was 6.94 µM (active).
With `COc1ccc2nc(NC(=O)CCc3nc(-c4ccccc4F)no3)sc2c1` the Potency was 6.94 µM (active).
With `CCOc1ccc2nc(NC(=O)c3ccccn3)sc2c1` the Potency was 3.9 µM (active).
